PNC inhibitor: inhibitors of perinucleolar compartment assembly; AID 2417; PC3M PTB-GFP, PNC prevalence imaging, 16 h; active compounds read low; activity change (PNC), negative = inhibition, % at 10 µM; actives 3.1% (n = 140,000);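 active means readout at or below -70, meaning at least 70% loss of cells showing the perinucleolar compartment, a nuclear body marking cancer cells; inconclusive means readout between -30 and a set limit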;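 further: plate controls were DMSO wells for no effect and camptothecin positive control wells for full effect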
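PC3M cells stably expressing PTB-GFP, 750–1000 cells/well, treated 16 h at 37 °C with compound (23 nl of library stock), in duplicate. After paraformaldehyde fixation and Hoechst stain, imaged at 20x; PNC prevalence scored by image analysis.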
IMPase cell inh: membrane-permeable compound that blocks inositol monophosphatase; P97697; CHO-M1 cells, IP1 accumulation, HTRF TR-FRET ratio; inhibition (IP1 accumulation), % at 46.1 µM; 120,000 tested, under 10 active; active means well fitted curve in the direction sought with a large enough effect in the signal ratio, not every such curve was filed as active; inconclusive means small, poorly fitted or top-dose-only effect, or a change in a side signal; inactive means no such curve, though single readings can be large or run the other way; the % refers to the signal ratio;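 further: cells stimulated with carbachol in lithium chloride buffer; plate controls were DMSO basal wells for no effect and reference inhibitor wells for full effect; higher means more IMPase inhibition seen as more IP1 and lower FRET ratio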
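Elevated IP1 in lysates lowers TR-FRET signal (665/620 ratio and 620 channel reported). Cells were CHO-M1, given carbachol (50 uM as added) plus 50mM LiCl, pH 7.4, 30 min, 37C; compounds titrated up to 46 uM; AC50 by Hill equation.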
IMPase Li inh: cell-permeable IMPase inhibitors with lithium potentiation; actives 0.35% (n = 210,000); Potency, µM (series often up to 59.4 µM), without a hit: at the highest dose activity, negative = IMPase inhibition, hits mostly inhibitors; CHO-M1 cells, IP1 TR-FRET (IP-One), carbachol + lithium; active means well fitted inhibition curve with a large enough effect; inconclusive means small, poorly fitted or top-dose-only effect; inactive means no such curve, though single readings can be large or run the other way;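 further: IP1 builds up when IMPase is blocked and the TR-FRET signal falls; potency means the concentration at half of the fitted maximal effect; plate controls were basal vehicle for no effect and high inhibitor control for full effect; nearly all actives have a fitted effect of over 50% in size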
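CHO cells stably expressing M1 receptor (2000/well) were cultured 16–30 h, then exposed to compounds with a small lithium addition for 30 min at 37C. IP1 was measured by TR-FRET competition; AC50 from Hill fits.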
HPGD inh: blocks human HPGD enzyme activity. purified HPGD, NADH fluorescence kinetic, PGE2 substrate. P15428. actives 4.3% (n = 150,000). Potency, µM, for inactives: at the highest dose activity change, negative = inhibition, most hits filed as inhibitors; further: potency means the concentration at half of the fitted maximal effect
Target sequence (P15428 whole entry, looked up): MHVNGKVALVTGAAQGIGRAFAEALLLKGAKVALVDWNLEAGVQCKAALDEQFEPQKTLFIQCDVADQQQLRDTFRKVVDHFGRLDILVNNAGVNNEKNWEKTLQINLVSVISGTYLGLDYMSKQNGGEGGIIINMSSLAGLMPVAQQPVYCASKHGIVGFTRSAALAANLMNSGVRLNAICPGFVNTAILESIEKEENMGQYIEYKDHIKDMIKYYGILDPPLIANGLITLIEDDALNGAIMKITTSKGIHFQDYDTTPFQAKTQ
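20 nM HPGD preincubated 15 min at room temperature with compound in 50 mM Tris-HCl pH 8, 0.01% Tween 20. Started with 1 mM NAD+ and 30 uM prostaglandin E2; NADH fluorescence (360/450 nm) read 5 times over 30-s intervals, last minus first.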
ALDH1A1 inh: ALDH1A1 (human) enzyme inhibition. actives 7.3% (n = 220,000). Potency, µM (top dose mostly 75.3 µM), inactives show at the top dose activity, negative = inhibition, most hits filed as inhibitors. AID 1030. P00352. Purified ALDH1A1, NADH fluorescence, propionaldehyde substrate;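 further: potency means the concentration at half of the fitted maximal effect; plate controls were no enzyme wells and a reference inhibitor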
Target sequence (P00352 whole entry, looked up): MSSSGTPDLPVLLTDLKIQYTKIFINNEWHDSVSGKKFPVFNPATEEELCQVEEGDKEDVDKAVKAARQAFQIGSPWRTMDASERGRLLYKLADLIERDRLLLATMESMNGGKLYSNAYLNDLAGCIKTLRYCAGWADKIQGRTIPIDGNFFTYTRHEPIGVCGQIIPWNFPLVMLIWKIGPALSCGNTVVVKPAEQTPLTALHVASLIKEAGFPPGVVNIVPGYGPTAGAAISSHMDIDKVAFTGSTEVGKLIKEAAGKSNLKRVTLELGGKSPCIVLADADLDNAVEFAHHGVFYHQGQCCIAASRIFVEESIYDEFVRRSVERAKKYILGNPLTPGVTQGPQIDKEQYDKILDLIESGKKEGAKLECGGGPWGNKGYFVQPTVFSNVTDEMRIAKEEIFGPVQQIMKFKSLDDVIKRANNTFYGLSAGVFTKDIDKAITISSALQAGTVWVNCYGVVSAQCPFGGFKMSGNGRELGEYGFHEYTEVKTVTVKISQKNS
An asterisk follows results filed as active; ? = inconclusive; · = no result shown; [ ] = remark or other dose. Most compounds without a hit are left out; they make up all but 11% or so of the library. Unless noted, the call rests on the fitted dose curve; in most records, active means well fitted inhibition curve with a large enough effect (not every such curve was filed as active); inconclusive means small, poorly fitted or top-dose-only effect, or another doubt; inactive means no such curve, though single readings can be large or run the other way. Unless noted, on the % scale 0 is the no-effect control and ±100 the full control effect.

SMILES	PNC inhibitor	IMPase cell inh	IMPase Li inh	HPGD inh	ALDH1A1 inh
CCOC(=O)c1c(NC(=O)C2=C(C)NC(=S)NC2c2ccc(CC)cc2)sc(C)c1C (configuration not stated)	-5.3	·	-0.9%	?	28.2µM*
COCCn1c(SCC(=O)Nc2ccc(S(N)(=O)=O)cc2)nc2ccccc21	46.0	2.1	2.3%[38.3 µM]	-5.3%	3.5%
Cc1ccc2c(CC(=O)OC(C)C(=O)NCc3ccc4c(c3)OCO4)coc2c1 (configuration not stated)	?	8.0	17.2%[38.3 µM]	14.1µM*	-7.0%
CCn1cc(C(=O)NCc2cccnc2)c2cc(OC)c(OC)cc2c1=O	?	0.1	9.5%[38.3 µM]	-16.5%	25.1µM*
CCOC(=O)c1sc2nc(C)nc(SCC(=O)N(C)C3CCS(=O)(=O)C3)c2c1C (configuration not stated)	·	·	10µM*	·	?
CCOc1ccccc1NC(=O)C1=C(C)NC(=S)NC1c1cccs1 (configuration not stated)	-26.7	·	-2.1%	-13.5%	0.631µM*
CN(C)/C=C(\C#N)C(=O)Nc1ccc(O)cc1F	·	·	-2.2%	·	-2.1%
CCOC(=O)c1ccc(N2C(=O)CC(SCC(N)C(=O)OCC)C2=O)cc1 (configuration not stated)	16.3	-0.7	25.2%[38.3 µM]	-7.8%	3.55µM*
CCCOc1ccc(/C=C/C(=O)Nc2sc3c(c2C(=O)OCC)CCC(C)C3)cc1OC (configuration not stated)	·	-8.9	·	·	·
O=C(NN1CCOCC1)c1cc(S(=O)(=O)Nc2cccc(C(F)(F)F)c2)ccc1Cl	-97.7*	-6.8	·	·	4.9%
O=c1c2ccccc2sn1-c1ccc(S(=O)(=O)N2CCCC2)cc1	-1.8	2.6	1.4%[38.3 µM]	0.708µM*	0.891µM*
COc1ccc(OCC(=O)Sc2ccc(C)cc2)cc1	34.7	-0.3	10.5%[38.3 µM]	14.1µM*	?
CC(C#N)On1c(SC(C)C#N)nc2ccccc2c1=O (configuration not stated)	-1.3	-0.6	29.9%[38.3 µM]	-7.5%	15.8µM*
CC(C)(C[C@@]1(C)NC(=O)NC1=O)OCc1ccccc1	·	·	-7.4%	-3.5%	2.3%[13.5 µM]
CC(/C=C(\NC(=O)c1ccccc1)C(=O)N=Nc1c(O)[nH]c2ccc(C)cc12)=C\c1ccccc1	-29.9	5.0	5.5%[38.3 µM]	-6.3%	10.3%
CN(C)S(=O)(=O)c1cccc(C(=O)NC2CCCc3ccccc32)c1 (configuration not stated)	?	1.7	8.1%[38.3 µM]	-0.8%	-4.8%
O=C(/C=C/c1cccc([N+](=O)[O-])c1)NC(=S)Nc1ccc(CN2CCOCC2)cc1	?	·	8.2%	-12.0%	3.16µM*
N#CCN1CCN(CC(=O)Nc2cccc3ccccc23)CC1	-11.7	3.4	-3.8%[38.3 µM]	-6.9%	6.6%
Cc1cc(C)c(-n2[nH]nnc2=S)c(C)c1	·	·	·	·	22.4µM*
CCN(CC)S(=O)(=O)c1ccc(OCC(=O)NC2CCS(=O)(=O)C2)c([N+](=O)[O-])c1 (configuration not stated)	·	·	-0.7%	·	14.1µM*
CC(C)Oc1ccc(N2CC(C(=O)Nc3ccccc3F)CC2=O)cc1 (configuration not stated)	66.1	-13.5	21.0%[38.3 µM]	-11.3%	-3.6%
Cc1nn(-c2ccccc2)c(/N=C/c2ccc(O)cc2)c1-c1ccccc1	?	6.0	19.9%	-6.6%	2.4%
CCCCCCN(C(=O)CCCCCN1C(=O)NC(C2CC2)C(C(=O)OCc2ccccc2)=C1C)C(C(=O)NCCCC)c1ccc(OCC(=O)OC)c(C(=O)OC)c1 (configuration not stated)	·	·	11.2%	-17.0%	12.6µM*
O=C(O)CSc1nnc(SCc2cccc3ccccc23)s1	29.7	5.3	29.6%[38.3 µM]	15.8µM*	?
CC(C)n1cc(C(=O)c2cc(Br)ccc2O)cc(C#N)c1=O	25.8	4.5	31.4%[38.3 µM]	-13.6%	?
SMILES	PNC inhibitor	IMPase cell inh	IMPase Li inh	HPGD inh	ALDH1A1 inh
CCN1C(=O)C2C(C1=O)N1C(c3cccs3)C3C(=O)N(CC)C(=O)C3N1C2c1cccs1 (configuration not stated)	15.8	-2.3	8.1%[38.3 µM]	-2.8%	5.3%
COc1ccc2c(CC(=O)NCc3ccc4c(c3)OCO4)coc2c1	47.5	10.1	8.1%	-17.2%	8.91µM*
CCCN1CCOC(CC(=O)Nc2ccc([N+](=O)[O-])cc2)C1=O (configuration not stated)	·	·	-5.3%	·	8.91µM*
NC(=O)c1ccc([N+](=O)[O-])cc1	·	·	4.6%	-11.1%	7.7%
CC(C)(C)C1CCC2(CC1)C(C#N)=C(SCC(=O)NC1CCCCC1)NC(=O)C2C#N (configuration not stated)	-23.6	2.6	5.7%[38.3 µM]	-14.2%	?
CCOc1cc(C(=O)NC(C)C2CCCO2)cc(OCC)c1OCC (configuration not stated)	·	·	4.6%	·	?
O=C(N/N=C/C=C/c1ccco1)c1cnccn1	·	·	·	·	3.16µM*
COc1cccc([C@@H]2Oc3ccc(Br)cc3C(=O)[C@H]2OC(=O)NS(=O)(=O)c2ccc(F)cc2)c1	·	·	6.3%	-9.4%	?
Cc1ccc(C)c(N2CC(C(=O)O)CC2=O)c1 (configuration not stated)	·	·	1.1%	·	6.5%
O=C(c1nc2ccc(Cl)cn2c1CNCCn1ccnc1)N1CCCCCCC1	·	·	6.6%	·	?
O=C(CCl)N(C/C=C/c1ccccc1)c1ccc2c(c1)OCCO2	·	·	10.2%	·	0.794µM*
O=C1c2ccccc2C(=O)N1CCCOc1ccccc1	18.8	-12.6	11.6%[38.3 µM]	2.6%	0.7%
CC(=O)OC[C@@H]1O[C@@H](O/N=C2/C[C@@H](O)[C@@H](O)[C@@H]3[C@@H]4C(=O)N(Cc5ccccc5)C(=O)[C@H]4CC[C@H]23)[C@H](OC(C)=O)[C@H](OC(C)=O)[C@@H]1OC(C)=O	·	·	·	·	-5.7%[13.5 µM]
COC(=O)CCCC(=O)Nc1ccc(Br)cc1	-3.3	·	2.1%	-16.7%	11.8%
COc1cc2c(=O)n(Cc3ccccc3)c(=O)n(CC(=O)NCC3CCCO3)c2cc1OC (configuration not stated)	?	4.6	28.0%[38.3 µM]	?	?
CCN(CC)S(=O)(=O)c1ccc2c(c1)nc(CCC(=O)OCC(=O)Nc1cc(OC)cc(OC)c1)n2C	-29.5	·	4.4%	-7.2%	?
CC(C)(C)C(=O)Nc1nc2c(s1)COc1ccccc1-2	-10.8	5.2	33.1%[38.3 µM]	-18.9%	-7.7%
COc1ccc(C2/C(=C(/O)c3ccc4c(c3)CC(C)O4)C(=O)C(=O)N2CCN2CCOCC2)cc1 (configuration not stated)	21.7	-9.2	-13.5%[38.3 µM]	-10.9%	-8.2%
N#CCC(=O)N/N=C/c1cn(Cc2ccc(Cl)c(Cl)c2)c2ccccc12	·	·	·	·	-13.9%
NCCC(O)C(=O)NC1C[C@@H](N)[C@H](O[C@@H]2OC(CN)C(O)C(O)C2O)C(O)[C@H]1O[C@H]1OC(CO)C(O)C(N)C1O (some centres not stated)	·	·	12.8%	-8.4%	4.6%
COc1ccc(N/N=C(\C=N\O)C(=O)c2ccc(OC)cc2)cc1	-112.1*	13.5	35.3%[38.3 µM]	-25.3%	?
COc1ccc(NC(=O)CCCC(=O)O)cc1Cl	·	·	7.8%	·	3.3%
CCSc1nnc2n1C(C)(C)Cc1ccccc1-2	?	2.2	2.8%[38.3 µM]	-10.8%	-4.3%
O=C(O)CN1C(=O)/C(=C/c2ccc(SCc3ccccc3)o2)SC1=S	·	·	16.3%	·	3.55µM*
O=C(Cn1cnc([N+](=O)[O-])c1)NC1CCCC1	?	·	3.6%	-4.9%	0.7%
SMILES	PNC inhibitor	IMPase cell inh	IMPase Li inh	HPGD inh	ALDH1A1 inh
COc1cccc(-n2nnc3c(=O)n(Cc4cccc(F)c4)cnc32)c1	-3.4	-4.1	-3.6%[38.3 µM]	14.1µM*	4.3%
COCC(=O)N1CCCC(CNS(=O)(=O)c2ccc(OC)cc2)C1 (configuration not stated)	·	·	6.1%	·	-8.4%
CC(C)(C)c1ccc(/C=C/C(=O)c2ccc(NC3=NCCCS3)cc2)cc1	-0.7	3.2	-16.1%	20µM*	20.1%
CCOCCCN(C(=O)Nc1ccc(CC)cc1)C1CCN(C(C)=O)CC1	?	6.6	24.6%[38.3 µM]	5.3%	-0.1%
C=CCNC(=O)c1ccccc1NC(=O)c1ccccc1SC	·	·	-6.1%	·	?
O=C(O)/C=C/C(=O)Nc1ccc(SC(F)(F)C(F)(F)C(F)(F)F)cc1	·	·	-2.4%	·	28.2µM*
CCCCCC(=O)/C=C/C=C\C/C=C\C/C=C\CCCC(=O)O	·	·	-16.2%	-3.3%	8.9%
C#CCOc1ccc(Br)cc1/C=N/O	30.3	2.5	22.0%[38.3 µM]	14.1µM*	0.0%

Source: PubChem (National Center for Advancing Translational Sciences (NCATS))
